Screen size: about 52,000 compounds; about 4,300 (8.3%) were called active. Rule as the data show it: active = survival mostly below about 52% (no sharp cut-off); inactive = mostly above about 56%. The full list was thinned out, with actives kept by preference.
Test system: DeltatarO mutant
Test: growth inhibition of S. aureus wild type versus tarO mutant, primary screen, teichoic acid synthesis inhibitors, RN4220, OD600 (AID 463173)
Conditions: OD600, 18 h, stronger effect = lower value, screened at 18.75 µg/mL (by protocol)

COc1cc(NC(=O)CSc2ncc3c(n2)-c2ccc(Cl)cc2N(Cc2ccccc2)S3(=O)=O)cc(OC)c1 was tested. Which survival did it give?
Its survival is 55% (inactive).

CC1=C(c2ccc(C)c(C)c2)S(=O)(=O)N=C1N1CCC(C(=O)N2CCCCC2)CC1 was tested. Which survival did it give?
The survival was 109% (inactive).

Which survival does the source give for CCOc1ccc(N(CC)C(=O)c2cc3c(=O)oc4ccccc4c3s2)cc1 here?
Its survival is 38% (active).

With c1ccc(CN2CCCN(c3nc4c(c(NCCN5CCOCC5)n3)CCCC4)CC2)cc1 as the molecule, how does the survival read?
Its survival is 103% (inactive).

How did the survival turn out when CCc1nc2ccccc2n1CCCCOc1ccccc1C was run?
Its survival is 0% (active).

With CCc1ccc(-c2nc3cc(NC(=O)c4ccc(F)cc4)ccc3o2)cc1 as the molecule, how does the survival read?
Its survival is 83% (inactive).

Which survival does the source give for CCN1CCN(c2oc(-c3ccc(COc4ccc(OC)cc4)o3)nc2C#N)CC1 here?
Its survival is 49% (active).

How did the survival turn out when Cc1ccc(-n2nc(C)c3nc(CCC(=O)Nc4cccc(F)c4)c(=O)n(C)c32)cc1 was run?
The survival was -5% (active).

Which survival does the source give for COc1cccc(CNS(=O)(=O)c2cc(Br)cc3c2N(C(C)=O)C(C)C3)c1 (stereo not drawn) here?
The survival was 128% (inactive).

Which survival does the source give for COc1ccc(-n2c(=O)c3c4c(sc3n(Cc3ccccc3C)c2=O)CCCC4)c(OC)c1 here?
Its survival is 64% (inactive).

Cc1nn(-c2cccc(Cl)c2)c2nc(-c3cccnc3)cc(C(F)(F)F)c12 was tested. Which survival did it give?
The survival was 45% (inactive).

Which survival does the source give for COc1cccc(C(=O)Nc2ccc(Cl)c(-c3nc4ccccc4[nH]3)c2)c1 here?
Its survival is 68% (inactive).

For CC1CN(C(=O)CCC(=O)Nc2cc(F)ccc2F)c2ccccc2S1 (stereo not drawn), which survival is on record?
The survival was 51% (inactive).

How did the survival turn out when COC(=O)C1=C(C)NC2=C(C(=O)c3ccccc32)C1c1ccc(O)c(OC)c1 (stereo not drawn) was run?
Its survival is 85% (inactive).

COC(=O)c1cnn2c(C(F)(F)F)cc(-c3ccccc3)nc12 was tested. Which survival did it give?
The survival was 68% (inactive).

How did the survival turn out when COc1ccc(C(CC(=O)Nc2cc(Cl)c(OC)cc2OC)N2Cc3ccccc3C2=O)cc1 (stereo not drawn) was run?
The survival was 0% (active).

CC(=O)c1ccc(N2CCN(S(=O)(=O)c3ccc(-c4cc(C(F)(F)F)on4)s3)CC2)cc1 was tested. Which survival did it give?
Its survival is 96% (inactive).

Which survival does the source give for COc1cccc(C(=O)NCCc2csc(-c3cccc(F)c3)n2)c1OC here?
The survival was 75% (inactive).

For CC(=O)c1ccc(-n2c(CCC(=O)O)ccc2-c2cccs2)cc1, which survival is on record?
The survival was 65% (inactive).

Which survival does the source give for O=C(Nc1cccc(-c2nc3ccccc3[nH]2)c1)c1ccccc1F here?
The survival was 29% (active).

With COCCN1Cc2cccc(C(=O)Nc3ccc(C(=O)OC)cc3)c2C1=O as the molecule, how does the survival read?
The survival was 82% (inactive).

CCC(=O)N(c1nnc(-c2cc(OC)c(OC)c(OC)c2)s1)C1CCCC1 was tested. Which survival did it give?
Its survival is 65% (inactive).

For Cc1cc(C)c2c(n1)SCC(=O)N2CC(=O)Nc1c(C)cccc1C, which survival is on record?
Its survival is 98% (inactive).

CC(=O)Nc1ccc(NC(=O)C(Cc2ccccc2)N2Cc3ccccc3C2=O)cc1 (stereo not drawn) was tested. Which survival did it give?
Its survival is 82% (inactive).

How did the survival turn out when O=C(Cc1ccccc1F)N1CCC(c2nc3c(nnn3Cc3cccc(Cl)c3)c(=O)[nH]2)CC1 was run?
The survival was 44% (active).

COc1cc(C(=O)Nc2ccc(-c3nc4cc(C)c(C)cc4o3)cc2)cc(OC)c1OC was tested. Which survival did it give?
Its survival is 59% (inactive).

For CNC(=O)c1ccc2nc(Cc3ccccc3)oc2c1, which survival is on record?
Its survival is 37% (active).

How did the survival turn out when COc1ccc(-c2ccc(CCC(=O)O)n2-c2cc(Cl)ccc2O)cc1 was run?
Its survival is 52% (inactive).

Which survival does the source give for CCCn1c2ccccc2c2cnn(CC(=O)NCC3CCN(Cc4ccc(F)cc4)CC3)c(=O)c21 here?
Its survival is 68% (inactive).

O=C(O)CSc1c[nH]c2ccccc12 was tested. Which survival did it give?
Its survival is 84% (inactive).

For Cc1cccc(CCn2c(=O)c3ccccc3n(Cc3ccccc3C)c2=O)c1, which survival is on record?
Its survival is 72% (inactive).

With Cc1cccc(CSc2nc3c(c(=O)[nH]2)CCC3)c1 as the molecule, how does the survival read?
The survival was 69% (inactive).

CCc1cccc(NC(=O)CCC(=O)N2CCSc3ccccc32)c1 was tested. Which survival did it give?
Its survival is 57% (inactive).

For COc1ccc(S(=O)(=O)N2CCC(C(=O)Nc3ccc(Oc4ccccc4)cc3)CC2)cc1, which survival is on record?
The survival was 72% (inactive).

Which survival does the source give for Oc1cccc(C(Nc2ccccn2)c2ccc3cccnc3c2O)c1Cl (stereo not drawn) here?
Its survival is 26% (active).

CCC1CC(/C(C)=N/NC(N)=O)OC1=O (stereo not drawn) was tested. Which survival did it give?
The survival was 71% (inactive).

For COc1ccccc1CCNC(=O)c1cccn1-c1nnc(N2CCCCC2)s1, which survival is on record?
The survival was 95% (inactive).

How did the survival turn out when COc1ccc(-c2[nH]c(-c3ccccc3)nc2SCC(=O)Nc2ccc3c(c2)OCO3)cc1 was run?
The survival was 51% (inactive).

Cc1ccc(N=Cc2ccc(C)o2)cc1 was tested. Which survival did it give?
The survival was 98% (inactive).

CCOc1ccc(S(=O)(=O)Nc2nc3ccccc3nc2Nc2ccc(OC)cc2)cc1 was tested. Which survival did it give?
The survival was 68% (inactive).

How did the survival turn out when Cc1oc(CC(C)C)cc1C(N)=O was run?
Its survival is 100% (inactive).

With CCn1cc2nc(SCc3cc(C)ccc3C)n(Cc3ccc(C)cc3)c(=O)c2n1 as the molecule, how does the survival read?
The survival was 69% (inactive).

For O=C(CSc1nccn1Cc1ccc(F)cc1)NCc1ccc(F)cc1, which survival is on record?
Its survival is 71% (inactive).

CC(C)CCn1nnnc1CN1CCN(Cc2ccc3c(c2)OCO3)CC1 was tested. Which survival did it give?
The survival was 69% (inactive).

O=C(CN1C(=O)CC(c2ccco2)Sc2ccccc21)Nc1ccc(Br)cc1 (stereo not drawn) was tested. Which survival did it give?
The survival was 75% (inactive).

With CCn1cc(C(=O)Nc2cccc(Cl)c2)c2cc(OC)c(OC)cc2c1=O as the molecule, how does the survival read?
Its survival is 46% (active).

Which survival does the source give for CCCC(=O)n1nc(-c2cccnc2)nc1NCc1ccccc1 here?
Its survival is 81% (inactive).

Which survival does the source give for Cc1ccc(NC(=O)CCC(=O)N2Cc3ccccc3Oc3ncccc32)c(C)c1 here?
The survival was 99% (inactive).

How did the survival turn out when CCOC(=O)c1[nH]c2ccccc2c1NC(=O)c1ccc(OCC)cc1 was run?
Its survival is 75% (inactive).

Which survival does the source give for Cc1nc(-c2ccccc2)sc1CCNC(=O)C(=O)Nc1ccc(F)c(Cl)c1 here?
Its survival is 6% (active).

N=c1n(CC(N)=O)c2ccccc2n1Cc1ccccc1Cl was tested. Which survival did it give?
Its survival is 99% (inactive).

Cc1[nH]c2ccc(CNS(=O)(=O)c3ccc(S(=O)(=O)N4CCOCC4)cc3)cc2c1C was tested. Which survival did it give?
Its survival is 91% (inactive).

How did the survival turn out when Cc1ccc(NC(=O)CC(c2ccc(F)cc2)N2Cc3ccccc3C2=O)cc1C (stereo not drawn) was run?
The survival was 74% (inactive).

With CC(=O)c1cccc(-n2c(=O)c3c4c(sc3n(CC(=O)Nc3ccccc3F)c2=O)CN(C(C)=O)CC4)c1 as the molecule, how does the survival read?
The survival was 123% (inactive).

Which survival does the source give for CCc1nn2c(=O)cc(COc3ccc(/C=C(\C#N)C(=O)Nc4ccc(F)cc4)cc3OC)nc2s1 here?
The survival was 106% (inactive).

For Cc1ccc(Cl)cc1NC(=O)Cn1nnc2sc3c(c2c1=O)CCC(C(C)(C)C)C3 (stereo not drawn), which survival is on record?
The survival was 58% (inactive).

COc1cc(NC(=O)CCc2c(C)nn(-c3ccc(N4CCCCC4)nn3)c2C)cc(OC)c1OC was tested. Which survival did it give?
The survival was 95% (inactive).

Which survival does the source give for COc1ccc(Cc2nc3c4cnn(-c5ccccc5F)c4ncn3n2)cc1 here?
Its survival is 81% (inactive).

How did the survival turn out when Cc1cc(C(=O)O)on1 was run?
Its survival is 83% (inactive).

How did the survival turn out when O=C(/C=C/c1ccccc1)C1=C(O)C(=O)N(CCO)C1c1ccc2c(c1)OCO2 (stereo not drawn) was run?
Its survival is 79% (inactive).

For Cc1ccccc1NC(=O)Cn1cc(S(=O)(=O)N2CCCC2)c(S(=O)(=O)N2CCCC2)c1, which survival is on record?
Its survival is 90% (inactive).

For Cc1nc(-c2ccccc2)sc1-c1ccc(SCC(=O)NCc2ccc(F)cc2)nn1, which survival is on record?
Its survival is 53% (inactive).

For COC(=O)c1c(NC(=O)COc2ccc(Cl)cc2C)sc2c1CCCCC2, which survival is on record?
Its survival is 68% (inactive).

Which survival does the source give for COc1cccc(N2CCN(C(=O)c3cc4c(=O)oc5ccc(C)cc5c4s3)CC2)c1 here?
The survival was 89% (inactive).

COc1ccc(-c2nc3n(n2)C(c2ccccc2F)C(C(=O)Nc2cccnc2)=C(C)N3)cc1OC (stereo not drawn) was tested. Which survival did it give?
The survival was 81% (inactive).

Which survival does the source give for CCn1c(CN2CCCCC2)nc2cc(NC(=O)c3cc(OC)c(OC)c(OC)c3)ccc21 here?
Its survival is 87% (inactive).

How did the survival turn out when Cc1ccc(NC(=O)C2CCCN(S(=O)(=O)c3cccc4cccnc34)C2)cc1 (stereo not drawn) was run?
The survival was 102% (inactive).

How did the survival turn out when CCc1cccc(C)c1NC(=O)Cn1c(=O)cc(C(F)(F)F)c2c(C)nn(C)c21 was run?
The survival was 85% (inactive).

With CC(NC(=O)C1CCN(C(=O)c2ccc(-n3ccc4ccccc43)s2)CC1)c1ccccc1 (stereo not drawn) as the molecule, how does the survival read?
The survival was 79% (inactive).

How did the survival turn out when Cc1cc(-c2ccc(S(=O)(=O)N3CCN(c4ccc(Cl)cc4)CC3)s2)on1 was run?
The survival was 124% (inactive).

With COc1cccc(Nc2nc3ccc(C(=O)c4ccccc4)cc3n3c(C)nnc23)c1 as the molecule, how does the survival read?
Its survival is 85% (inactive).

Which survival does the source give for O=C(Nc1nnc(S(=O)(=O)N2CCCc3ccccc32)s1)c1cccc(Cl)c1 here?
Its survival is 3% (active).

CCCOc1ccc(CN(C(=O)c2cc(=O)c3ccc(C)cc3o2)C2CCS(=O)(=O)C2)cc1 (stereo not drawn) was tested. Which survival did it give?
The survival was 36% (active).

Which survival does the source give for CN1C(=O)Cc2cc(S(=O)(=O)CCC(=O)Nc3ccc(OC(F)(F)F)cc3)ccc21 here?
The survival was 71% (inactive).

Which survival does the source give for O=C(CSc1nccn1Cc1ccccc1)NC1CCCC1 here?
Its survival is 69% (inactive).

Which survival does the source give for Cc1cccc(-n2ncc(C(=O)N3CCN(C(=O)c4ccco4)CC3)c2C2CCN(C(=O)OC(C)(C)C)CC2)c1 here?
The survival was 62% (inactive).

With CCc1ccc(NC(=O)C2CCN(S(=O)(=O)c3cccc(-c4noc(C)n4)c3)CC2)cc1 as the molecule, how does the survival read?
Its survival is 77% (inactive).

COC(=O)c1c(NC(=O)c2cc(=O)c3ccc(C)c(C)c3o2)sc2c1CCCC2 was tested. Which survival did it give?
The survival was 84% (inactive).

Which survival does the source give for Cc1nn(C(=O)c2ccc(Cl)cc2)c(C)c1S(=O)(=O)N1CCCCCC1 here?
The survival was 80% (inactive).

For Cc1cc(C)n(-c2nc3ccccc3nc2Nc2ccc(C(C)C)cc2)n1, which survival is on record?
Its survival is 8% (active).

CCOc1ccc(-n2c(SCC(=O)Nc3ccc(CC)cc3)nc3c(oc4ccccc43)c2=O)cc1 was tested. Which survival did it give?
The survival was 71% (inactive).

With Cn1c(=O)n(Cc2ccccc2Cl)c(=O)c2c1nc1n2CCN1c1ccccc1 as the molecule, how does the survival read?
The survival was 73% (inactive).

How did the survival turn out when CCN1CC=C2C(C#N)=C(N)C(C#N)(C#N)C(C)C2C1 (stereo not drawn) was run?
Its survival is 80% (inactive).

For Cc1cc2nc(-c3ccc(OCc4ccc(F)cc4)cc3)cc(C(F)(F)F)n2n1, which survival is on record?
The survival was 34% (active).

How did the survival turn out when COc1cccc(-c2cc(C(=O)NCc3ccccc3)no2)c1 was run?
The survival was 45% (active).

For COc1ccc(Cn2ccn(CC(=O)Nc3cc(C)ccc3C)c(=O)c2=O)cc1, which survival is on record?
Its survival is 47% (active).

For CCc1cccc(C)c1Nc1c(-c2cccc(O)c2)nc2nc(C)cc(C)n12, which survival is on record?
The survival was 66% (inactive).

For Cc1cccc(Cc2c(C)nc3nc(SCC(=O)NCc4ccccc4)nn3c2C)c1, which survival is on record?
The survival was 40% (active).
